# Experimental data from PubChem BioAssay.
# Active and inactive are the calls of the source.
# What was measured:
# [1] = optical density shifts of acrAB sulA E. coli – strain DRC41, OD650, 48 h, E. coli filamentation inducer project, primary screen (AID 1152); details: higher = more signal, called active from +8 up or from −8 down;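 note: E. coli MC1000 strain DRC41 lacking acrAB efflux pump and sulA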
# [2] = probe aLefty1 binding on compound microarray – biochemical, small-molecule microarray, 635/667 nm fluorescence, primary screen (AID 1153); details: higher = more signal;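 note: score merges spot fluorescence with signal-to-noise ratio from the scanned slide images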
# [3] = plasmodial surface anion channel blockers, osmotic lysis – cell-based, P. falciparum Indochina, OD700, 1 h, primary screen (AID 1154); details: P. falciparum Indochina infected RBC osmotic lysis, higher = more signal, called active from +8 up or from −8 down
# [4] = plasmodial surface anion channel blockers, osmotic lysis – cell-based, P. falciparum Indochina, OD700, 2 h, primary screen (AID 1155);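 note: lysis reports solute entry through the parasite surface anion channel PSAC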; details: P. falciparum Indochina infected erythrocytes, higher = more signal, called active from +8 up or from −8 down
# [5] = changes in parasitized red cell lysis, either direction – P. falciparum Indochina, OD700, 3 h, PSAC antagonist project, primary screen (AID 1156); details: P. falciparum-infected erythrocytes, osmotic lysis, higher = more signal, called active from +8 up or from −8 down
# [6] = plasmodial surface anion channel blockers, osmotic lysis – cell-based, P. falciparum Indochina, OD700, 18 h, primary screen (AID 1157); details: P. falciparum Indochina infected erythrocytes, osmotic lysis OD700, 18 h; higher = more signal, called active from +8 up or from −8 down
# [7] = S6 kinase pathway phospho-S6 level changes – cell-based, A549, cytoblot, luminescence, serum-stimulated, primary screen (AID 1158); details: 5 h, higher = more signal;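 note: serum-stimulated A549 lung adenocarcinoma cells; signal is phosphorylated S6 detected by cytoblot immunostaining with HRP secondary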
# [8] = target: NADPH oxidase 2 (Homo sapiens) (UniProt P04839); assay: compounds shifting NOX2 Amplex Red fluorescence – cell-based, HEK293-NOX2, PMA-stimulated, NOX inhibitor project, primary screen (AID 1159); details: 45 min, higher = more signal, called active from +8 up or from −8 down; note: test concentration not given here
# [9] = target: NADPH oxidase 4 (Homo sapiens) (UniProt Q9NPH5); assay: compounds shifting NOX4 Amplex Red fluorescence – cell-based, HEK293-NOX4, tetracycline-induced, NOX inhibitor project, primary screen (AID 1160); details: HEK293-NOX4, Amplex Red H2O2 fluorescence, 45 min; higher = more signal, called active from +8 up or from −8 down
# [10] = target: NADPH oxidase 5 (Homo sapiens) (UniProt Q96PH1); assay: compounds shifting NOX5 Amplex Red fluorescence – cell-based, HEK293-NOX5, NOX inhibitor project, primary screen (AID 1161); details: HEK293-NOX5, ionomycin, 45 min, higher = more signal
# [11] = compound effects on lung adenocarcinoma cell viability – A549, calcein-AM fluorescence, 48 h, basal, profiling panel (AID 1162); details: higher = more signal; note: test concentration not given here
# [12] = compound effects on differentiated 3T3-L1 adipocyte viability – cell-based, 3T3-L1 adipocytes, calcein-AM fluorescence, 48 h, basal, profiling panel (AID 1163); details: 3T3-L1 adipocytes viability, higher = more signal; note: test concentration not given here
# [13] = compound effects on hepatocellular carcinoma cell viability – HepG2, calcein-AM fluorescence, 48 h, basal, profiling panel (AID 1164); details: higher = more signal; note: test concentration not given here
# [14] = compound effects on multiple myeloma cell viability – MM1S, calcein-AM fluorescence, 48 h, basal, profiling panel (AID 1165); details: higher = more signal;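 note: viability of MM1S multiple myeloma cells under basal unstimulated conditions; test concentration not given here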
# [15] = calcein-AM signal in unstimulated myeloma cells – cell-based, calcein-AM fluorescence, 48 h, PK04 Diversity Set, profiling panel (AID 1166); details: RPMI8226 myeloma viability, higher = more signal;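 note: cells grown under basal conditions without added stimulus; test concentration not given here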
# [16] = JC-1 mitochondrial signal, unstimulated HepG2 cells – cell-based, JC-1 fluorescence, 24 h, 100 nL compound, profiling panel (AID 1167); details: HepG2 mitochondrial potential, higher = more signal; note: test concentration not given here
# [17] = JC-1 mitochondrial signal, unstimulated adipocytes – cell-based, JC-1 fluorescence, 3T3-L1 adipocytes, 24 h, 100 nL compound, profiling panel (AID 1168); details: JC-1 mitochondrial fluorescence, higher = more signal, called active from +8 up or from −8 down; note: test concentration not given here
# [18] = JC-1 mitochondrial signal, unstimulated myeloma cells – cell-based, JC-1 fluorescence, RPMI8226, 24 h, 100 nL compound, profiling panel (AID 1169); details: JC-1 mitochondrial potential fluorescence, higher = more signal; note: test concentration not given here
# [19] = JC-1 mitochondrial signal, unstimulated MM1S myeloma – cell-based, JC-1 fluorescence, 24 h, 100 nL compound, profiling panel (AID 1170); details: MM1S mitochondrial potential, higher = more signal; note: test concentration not given here
# [20] = resazurin metabolic signal in A549 cells – cell-based, resazurin fluorescence, 24 h, PK04 Diversity Set, profiling panel (AID 1171); details: A549 viability, higher = more signal, called active from +8 up or from −8 down; note: test concentration not given here
# NADPH oxidase 4 (Homo sapiens), sequence (Q9NPH5 whole entry, looked up): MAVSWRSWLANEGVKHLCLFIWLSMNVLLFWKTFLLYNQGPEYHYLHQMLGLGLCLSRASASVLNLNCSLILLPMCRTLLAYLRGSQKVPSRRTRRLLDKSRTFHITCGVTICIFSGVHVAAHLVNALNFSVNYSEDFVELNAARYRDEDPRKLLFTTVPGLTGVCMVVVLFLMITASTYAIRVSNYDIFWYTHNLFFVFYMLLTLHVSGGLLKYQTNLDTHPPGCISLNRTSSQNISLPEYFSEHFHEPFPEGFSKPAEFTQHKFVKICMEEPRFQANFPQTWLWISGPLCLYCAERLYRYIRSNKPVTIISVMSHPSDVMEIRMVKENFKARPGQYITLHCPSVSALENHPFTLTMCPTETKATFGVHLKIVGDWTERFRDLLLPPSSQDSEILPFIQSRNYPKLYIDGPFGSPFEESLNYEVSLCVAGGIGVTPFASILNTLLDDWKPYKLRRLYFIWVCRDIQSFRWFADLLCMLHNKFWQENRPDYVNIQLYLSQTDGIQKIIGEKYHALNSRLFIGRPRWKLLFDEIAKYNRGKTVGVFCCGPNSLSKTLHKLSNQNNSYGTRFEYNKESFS
# NADPH oxidase 5 (Homo sapiens), sequence (Q96PH1 whole entry, looked up): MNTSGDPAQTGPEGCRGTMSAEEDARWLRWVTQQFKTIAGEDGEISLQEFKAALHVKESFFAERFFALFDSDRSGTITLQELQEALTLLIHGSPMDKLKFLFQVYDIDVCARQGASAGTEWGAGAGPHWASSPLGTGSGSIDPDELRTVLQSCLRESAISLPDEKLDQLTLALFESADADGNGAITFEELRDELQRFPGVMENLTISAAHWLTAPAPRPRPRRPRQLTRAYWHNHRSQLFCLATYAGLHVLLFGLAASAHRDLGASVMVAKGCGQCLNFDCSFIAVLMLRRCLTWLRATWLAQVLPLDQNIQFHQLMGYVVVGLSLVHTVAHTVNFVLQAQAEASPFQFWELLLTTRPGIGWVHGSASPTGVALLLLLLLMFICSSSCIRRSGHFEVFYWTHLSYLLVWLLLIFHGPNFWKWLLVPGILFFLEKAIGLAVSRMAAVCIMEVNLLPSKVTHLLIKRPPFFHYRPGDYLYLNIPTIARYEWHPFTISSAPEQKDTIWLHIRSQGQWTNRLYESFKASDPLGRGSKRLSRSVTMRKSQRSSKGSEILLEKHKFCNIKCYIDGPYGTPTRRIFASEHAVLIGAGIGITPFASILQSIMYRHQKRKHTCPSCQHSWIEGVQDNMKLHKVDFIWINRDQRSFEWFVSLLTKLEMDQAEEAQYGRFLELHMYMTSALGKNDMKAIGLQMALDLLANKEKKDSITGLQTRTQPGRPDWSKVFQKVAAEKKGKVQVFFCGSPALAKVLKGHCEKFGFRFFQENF
# NADPH oxidase 2 (Homo sapiens), sequence (P04839 whole entry, looked up): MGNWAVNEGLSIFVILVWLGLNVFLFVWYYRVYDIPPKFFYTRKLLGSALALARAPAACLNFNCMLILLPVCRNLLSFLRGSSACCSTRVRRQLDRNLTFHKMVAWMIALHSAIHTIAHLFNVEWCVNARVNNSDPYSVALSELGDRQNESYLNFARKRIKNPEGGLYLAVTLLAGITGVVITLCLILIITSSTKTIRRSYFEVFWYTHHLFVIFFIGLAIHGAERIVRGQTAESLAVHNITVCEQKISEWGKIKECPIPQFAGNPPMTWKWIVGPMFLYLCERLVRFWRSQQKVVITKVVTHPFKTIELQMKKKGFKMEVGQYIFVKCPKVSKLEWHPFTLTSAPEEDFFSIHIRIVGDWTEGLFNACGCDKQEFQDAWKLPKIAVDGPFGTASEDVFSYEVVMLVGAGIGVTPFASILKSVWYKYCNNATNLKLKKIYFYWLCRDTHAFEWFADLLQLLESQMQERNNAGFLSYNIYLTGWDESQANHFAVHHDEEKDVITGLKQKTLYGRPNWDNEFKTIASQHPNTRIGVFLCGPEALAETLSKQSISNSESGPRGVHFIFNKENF
Structure (SMILES),z-score [1],composite z-score [2],z-score [3],z-score [4],z-score [5],z-score [6],z-score [7],z-score [8],z-score [9],z-score [10],z-score [11],z-score [12],z-score [13],z-score [14],z-score [15],z-score [16],z-score [17],z-score [18],z-score [19],z-score [20]
C=C(COC)/C(=C/C[C@@H](OC(C)=O)c1ccccc1OCCO)c1cc(C(=O)OC)ccc1OC,0.0999 (inactive),0.0945,17.2 (active),2.52 (inactive),1.68 (inactive),1.04 (inactive),-0.0651,0.857 (inactive),-0.16 (inactive),-1.46,1.2,-2.49,0.5,-3.3,-0.866,0.751,0.00709 (inactive),-0.338,-0.875,0.368 (inactive)
NCCCC[C@@H]1NC(=O)[C@H]2C[C@@H](C(=O)O)[C@@H](c3cccc(OCCO)c3)N2C1=O,-1.23 (inactive),0.951,-1.87 (inactive),-0.195 (inactive),0.452 (inactive),0.253 (inactive),-0.993,2.14 (inactive),0.834 (inactive),0.415,-0.917,-0.61,0.274,-1.81,0.0324,-2.23,0.0425 (inactive),-0.392,-0.658,0.506 (inactive)
CO[C@H]1O[C@H](CO)[C@@H](OC(=O)Nc2ccc(C(F)(F)F)cc2)[C@H](OC(=O)Nc2ccccc2-c2ccccc2)[C@H]1OC(=O)Nc1ccccc1-c1ccccc1,-1.16 (inactive),0.398,3.1 (inactive),1.18 (inactive),-2.21 (inactive),1.16 (inactive),-0.413,-3.25 (inactive),-1.07 (inactive),-0.439,-4.38,0.158,-5.26,-3.52,-3.98,0.235,0.0902 (inactive),-0.867,-1.76,-6.26 (inactive)
[N-]=[N+]=Nc1ccccc1[C@@H]1OC(c2ccc(OCCCO)cc2)=N[C@]1(Cc1ccccc1)C(N)=O,1.7 (inactive),0.0576,30.7 (active),31.3 (active),2.22 (inactive),3.17 (inactive),-0.414,0.865 (inactive),0.46 (inactive),-1.48,0.289,-0.186,0.765,-0.835,-2.14,0.308,0.119 (inactive),-0.719,-0.789,-0.199 (inactive)
C=CC[C@]1(C(=O)OC)N=C(c2ccc(OCCCO)cc2)O[C@H]1c1ccccc1N=[N+]=[N-],-0.908 (inactive),1.06,30.3 (active),26.5 (active),5.34 (inactive),4.92 (inactive),0.26,-1.89 (inactive),0.988 (inactive),-0.21,-1.22,0.617,-0.491,-0.54,-2.37,0.54,0.147 (inactive),-1.13,0.676,-1.6 (inactive)
NC(=O)NCC#Cc1ccc2c(c1)[C@]1(C(=O)N2)[C@H](C(=O)N2CCCCCCC2)[C@H]2C(=O)O[C@H](c3ccccc3)[C@H](c3ccccc3)N2[C@@H]1c1ccc(O)cc1,-0.504 (inactive),2.3,-0.268 (inactive),-0.0915 (inactive),-0.117 (inactive),-0.0064 (inactive),-0.602,1.67 (inactive),0.541 (inactive),1.15,-0.491,-0.542,-0.0358,-0.499,-0.193,-1.98,-0.35 (inactive),-0.981,0.0512,-0.0116 (inactive)
CC(C)C(=C=CC[C@@H](O)c1cccc(OCCO)c1)CCO,0.838 (inactive),0.0919,2.96 (inactive),0.108 (inactive),0.607 (inactive),0.233 (inactive),0.617,-0.841 (inactive),-0.471 (inactive),-1.26,0.418,0.114,0.785,0.753,-0.25,0.436,0.258 (inactive),0.314,-1.18,0.625 (inactive)
COc1ccc(NN2C(C(O)c3cc(C(F)(F)F)cc(C(F)(F)F)c3)C=CC3C(=O)N(C4CCCCC4)C(=O)C32)cc1 (stereo not given),-0.523 (inactive),1.41,1.62 (inactive),0.507 (inactive),0.545 (inactive),0.632 (inactive),-0.35,-0.934 (inactive),-1.64 (inactive),-1.35,-0.557,-0.826,0.837,-0.167,-1.31,-1.68,0.0313 (inactive),0.139,-1.14,-0.35 (inactive)
COCC(=C=CC[C@@H](O)c1cccc(OCCO)c1)C[C@@H](O)COCc1ccccc1,1.63 (inactive),1.24,8.33 (active),-1.22 (inactive),1.08 (inactive),-2.47 (inactive),1.31,-0.0404 (inactive),-0.268 (inactive),-1.62,1.06,1.08,1.41,1.16,0.34,0.638,0.362 (inactive),0.539,0.532,0.244 (inactive)
COc1ccc(C#Cc2ccc3c(c2)[C@]2(C(=O)N3)[C@H](c3ccc(OCCO)cc3)N3[C@H](c4ccccc4)[C@H](c4ccccc4)OC(=O)[C@H]3[C@@H]2C(=O)O)cc1,2.24 (inactive),1.4,-1.39 (inactive),-2.59 (inactive),-6.7 (inactive),-2.58 (inactive),1.6,-0.922 (inactive),-1.55 (inactive),-2.5,0.325,1.33,0.712,-3.1,-4.59,-4,-4.96 (inactive),-1.19,-1.99,0.721 (inactive)
CC1CC/C=C\[C@H]2OC34C=CCN(CCN5CCOCC5)C(=O)[C@H]3N(CCCCCCO)C(=O)[C@@H]4C2C(=O)O1 (stereo not given in full),-0.044 (inactive),-0.187,0.592 (inactive),0.267 (inactive),0.215 (inactive),0.182 (inactive),-0.375,0.726 (inactive),-0.0532 (inactive),1.96,0.919,0.24,1.1,1.42,-0.575,0.37,-0.44 (inactive),-0.0357,0.606,-0.116 (inactive)
COC(=O)[C@@H]1N=C(c2ccc(OCCCO)cc2)O[C@@H]1c1ccccc1CN=[N+]=[N-],0.664 (inactive),0.881,25 (active),9.39 (active),-0.5 (inactive),1.33 (inactive),-0.239,-0.817 (inactive),0.827 (inactive),0.0949,0.432,-0.446,-0.198,-0.329,-0.717,-1.07,1.43 (inactive),-0.16,-0.741,1.07 (inactive)
CCN(CC)c1ccc(N2CC=CC34O[C@@H]5C=CCOC(=O)[C@@H]5[C@H]3C(=O)N(CCO)[C@@H]4C2=O)cc1 (stereo not given in full),1.51 (inactive),0.0434,0.116 (inactive),0.0907 (inactive),0.714 (inactive),-0.0665 (inactive),-0.221,-0.0361 (inactive),0.364 (inactive),0.613,1.22,0.273,0.662,-0.783,0.38,0.396,0.537 (inactive),-0.0585,0.0601,0.588 (inactive)
COC(=O)c1c(CC[C@@H](CO)NC(=O)N[C@@H](Cc2ccccc2)Cn2cc(-c3cncn3C)nn2)oc(C(C)=O)c1C(=O)OC,0.922 (inactive),-0.147,1.49 (inactive),-0.182 (inactive),1.29 (inactive),-0.277 (inactive),1.22,-5.64 (inactive),-2.01 (inactive),-3.3,-0.184,1.15,-0.382,0.732,-1.81,-0.321,0.724 (inactive),-0.442,-0.322,-0.208 (inactive)
C=CC(CO)NC(=O)OCC1c2ccccc2-c2ccccc21 (stereo not given),-0.878 (inactive),-0.188,-0.0039 (inactive),-0.124 (inactive),-1.03 (inactive),0.182 (inactive),0.078,-0.385 (inactive),0.0866 (inactive),0.23,-0.454,0.351,-0.479,-1.07,0.0644,-0.692,0.386 (inactive),0.534,0.128,-0.62 (inactive)
N#Cc1ccc(C(O)C2C=CC3C(=O)N(c4ccccc4)C(=O)C3N2Nc2ccc([N+](=O)[O-])cc2)cc1 (stereo not given),-0.955 (inactive),0.391,25.8 (active),12.8 (active),2.25 (inactive),1.56 (inactive),-0.283,-0.562 (inactive),-2.25 (inactive),-1.83,-0.211,-1.46,0.436,-0.0671,-0.333,-2.66,-1.78 (inactive),0.5,-1.43,-0.233 (inactive)
C=CCOC(=O)[C@H]1[C@@H]2C(=O)O[C@@H](c3ccccc3)[C@@H](c3ccccc3)N2[C@@H](c2ccc(OCCOC(=O)[C@@H]3C[C@@H]4C(=O)N[C@@H](CC(C)C)C(=O)N4[C@@H]3c3ccc(O)cc3)cc2)[C@]12C(=O)Nc1ccc(I)cc12,0.833 (inactive),0.106,2.77 (inactive),1.33 (inactive),2.31 (inactive),-1.46 (inactive),1.09,0.894 (inactive),0.499 (inactive),1.4,0.13,0.283,1.55,0.345,-0.207,-1.78,1 (inactive),-0.438,-0.961,-0.629 (inactive)
COc1cc2c(cc1O)C(c1ccc(CN3CCCC3)cc1)N(Cc1cccc(OC(F)(F)F)c1)CC2 (stereo not given),-4.5 (inactive),-0.131,12.3 (active),2.62 (inactive),-0.608 (inactive),1.14 (inactive),-0.223,-8.71 (active),-4.77 (inactive),-6.04,-4.78,0.0154,-5.64,-3.22,-4.48,-3.43,1.04 (inactive),-0.955,-2.64,-4.45 (inactive)
